Here are results for 110 molecules from PubChem BioAssay AID493033 (ICCB-Longwood Screening Facility, Harvard Medical School, 2011).

Hit rate of the full screen: of about 100,000 compounds, about 930 (0.93%) were called active. Shown is part of a subset that was picked to be rich in actives. Unmarked numbers belong to inactive results. Rule as the data show it: active = inhibition mostly above about 56% (no sharp cut-off); inactive = mostly below about 77%.

The target in the test is Salicylate synthase (Mycobacterium tuberculosis (strain CDC 1551 / Oshkosh)) (UniProt P9WFX0). Description: MbtI salicylate synthase inhibitors, primary screen, biochemical, fluorescence intensity (AID 493033). The settings on record: purified MbtI enzyme, fluorescence intensity read-out, stronger effect = higher value, concentration not given here.
Salicylate synthase (Mycobacterium tuberculosis (strain CDC 1551 / Oshkosh)), sequence (P9WFX0 whole entry, looked up): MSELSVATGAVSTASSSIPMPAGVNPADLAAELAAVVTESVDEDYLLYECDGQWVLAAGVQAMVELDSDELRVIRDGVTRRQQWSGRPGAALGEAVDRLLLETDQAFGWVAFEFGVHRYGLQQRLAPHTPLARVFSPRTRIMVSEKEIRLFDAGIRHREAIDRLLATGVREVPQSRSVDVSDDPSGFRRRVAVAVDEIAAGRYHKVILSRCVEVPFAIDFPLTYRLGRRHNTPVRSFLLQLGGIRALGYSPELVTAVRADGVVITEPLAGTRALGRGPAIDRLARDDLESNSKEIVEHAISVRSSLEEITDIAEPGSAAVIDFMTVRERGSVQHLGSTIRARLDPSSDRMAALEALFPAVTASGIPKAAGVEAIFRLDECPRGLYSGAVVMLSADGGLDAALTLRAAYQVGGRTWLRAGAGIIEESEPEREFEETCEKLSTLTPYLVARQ
Take `COc1ccc(OC)c(NC(=O)CC(Cc2ccccc2OC)C(=O)O)c1` (stereo not given): the inhibition was 2.1%. The same measure for `CC(=O)NC(c1ccccc1)c1ccc2cccnc2c1O` (stereo not given): -4.35%. As for `c1ccc(Nc2nncs2)cc1`, the inhibition was 12.9%.

As to `O=c1[nH][nH]c(=O)c2cc(N3CCCC3)ccc12`, the inhibition was -10.9%. Consider `O=C(CSc1nc(-c2ccccc2)nc2c1CCCC2)N/N=C/c1ccco1`, for which the inhibition was -6.4%. The value for `Cn1c(SCc2nc(-c3cccs3)no2)nnc1-c1ccncc1` was -11.6%; that for `Cc1ccc(C(=O)CN(C)C2CCCCC2)cc1` was 12.6%. The value for `S=C(Cc1ccccc1)N1CCCCC1` was 29.6%; that for `CC1=C(C(=O)OC2CCCC2)C(c2cc3c(cc2Cl)OCO3)C2=C(CCCC2=O)N1` (stereo not given) was 116%. The same measure for `CCn1c(O)c(/C=N/N=C2/C(=O)N(C)c3ccccc32)c(=O)n(CC)c1=S`: 7.05%; for `N#CCCn1cnc2ccccc21`: -6.55%; for `CCOC(=O)CSc1ccccn1`: 81.9% (active). As to `N/C(COc1ccccc1)=N\O`, the inhibition was -4.9%.

Regarding `CC(C)c1n[nH]c(=S)n1N`, the inhibition is 96.5% (active). The same measure for `Cc1cc(C)n(CCCN)n1`: -3.05%; for `C=CCn1c(SCC(=O)c2ccc(N(C)S(C)(=O)=O)cc2)nnc1C1CCCCC1`: 0.8%; for `O=C1CCN(C(=S)NCCc2ccccc2)CC1`: 14.8%. On to `O=C(CSc1nnc(-c2ccncc2)n1-c1ccccc1)Nc1ccccc1`, for which the inhibition was 0.45%. As to `COc1cccc(N2C(=O)/C(=C/c3ccsc3)C(=O)NC2=S)c1`, the inhibition is 29.9%. With `Cc1occc1-c1nnc2n1N=C(c1ccc(-c3cc(Cl)ccc3Cl)o1)CS2`, the inhibition is 98% (active). The value for `CC(OC(=O)c1ccccc1NS(=O)(=O)c1ccc2[nH]c(=O)[nH]c2c1)C(=O)N1CCCCC1` (stereo not given) was -42.9%. The same measure for `NC1=NC(=O)C(Cc2cccc(Cl)c2)S1` (stereo not given): 0.55%. As to `Fc1ccc(NC(=S)N2CCN=C2Nc2ccc(F)cc2)cc1`, the inhibition is 72.3% (active).

For the molecule `O=C(OCC(=O)C12CC3CC(CC(C3)C1)C2)c1cccs1`, the inhibition is 13.6%. The value for `COc1ccc(C#N)cc1` was -8.8%; that for `COCCCn1cc(C(=O)c2cc(F)ccc2O)cc(C#N)c1=O` was 0.95%. On to `CCOC(=O)Cc1n[nH]c(=S)n1C1CCCC1`, for which the inhibition is 13.4%. In the case of `COc1ccccc1C(=O)Nc1ccccc1N1CCN(C)CC1`, the inhibition was -4.85%. The value for `COc1ccc(OC)c(NC(=O)CS)c1` was 97.5% (active); that for `CSC(=S)Nc1ccc(C)cc1` was -4.35%.

In the case of `N#CC(C#N)=CNCCc1ccncc1`, the inhibition is -4.8%.

With `Cc1ccc(NC(N)=O)cc1`, the inhibition was -7.15%.

Consider `CC1CC(=O)Nc2ccccc2N1C(=O)CSc1ccccn1` (stereo not given), for which the inhibition was -3.2%. The same measure for `Cc1onc(-c2ccccc2)c1C(=O)Nc1cccc(C(F)(F)F)c1`: -4.15%. The value for `c1ccc(Cc2nn3c(Cn4cnc5ccccc54)nnc3s2)cc1` was 65.2% (active); that for `CN(C)c1ccc(-c2ncnn2-c2ccccc2)cc1` was -9.6%. The value for `CN(C(=O)CSc1cccc[n+]1[O-])C1CCCCC1` was 2.9%.

Consider `O=C(NCCC1=CCCCC1)Nc1ccc(Cl)cc1`, for which the inhibition was -5%.

As to `Cc1csc(NC(=O)C2CCC(CNS(=O)(=O)c3cccc4nsnc34)CC2)n1` (stereo not given), the inhibition is -0.3%. The same measure for `Cc1cc2ncn(-c3ccc(S(=O)(=O)N4CCCC4)cn3)c2cc1C`: 35.2%. Take `O=C(c1ccc(Cl)cc1)N1CCCC1`: the inhibition is -5.1%. In the case of `O=C1CSC2=NC3=C(CCCC3=C3SCCCS3)C(c3ccccc3)N12` (stereo not given), the inhibition was -4.55%.

For `Oc1c(C(Nc2ccccn2)c2cccnc2)ccc2cccnc12` (stereo not given), the inhibition was 28.4%. The value for `COc1cccc(N2C(=O)C=CC2=O)c1` was 98.8% (active); that for `CCN1CCN(CCCNC(=S)Nc2ccc3nc(N4CCN(CC)CC4)cc(C)c3c2)CC1` was 35.8%; that for `O=C1CSc2ccccc2N1Cc1ccc(Cl)cc1` was -5.75%. The same measure for `O=C1CN(C(=O)C2COc3ccccc3O2)c2ccccc2N1` (stereo not given): -23.2%.

Consider `CC(C)n1c(-c2ccncc2)n[nH]c1=S`, for which the inhibition is 93.6% (active). On to `S=c1[nH]nc(NCCc2ccccc2)s1`, for which the inhibition was 86.7%. With `Oc1ccc(CNc2ccccc2O)cc1`, the inhibition was 92% (active). The value for `CCOC(=O)C1=C(C)NC(C)=C(C(=O)OCC)C1C(=O)OCc1cc(=O)n2cc(C)ccc2n1` was -9.2%; that for `O=C(c1ccco1)N1CCCCCCC1` was -14.8%; that for `O=C(O)CCCN1C(=O)c2ccccc2Sc2ncccc21` was 4.25%. In the case of `O=C(NCC1CCN(c2ccc(S(=O)(=O)N3CCOCC3)cc2)CC1)Nc1cccc(F)c1`, the inhibition is -7.4%. The value for `OC1CCN(C(=S)Nc2ccccc2)CC1` was -8.65%; that for `O=C(/C=C\c1cn(-c2ccccc2)nc1-c1cccs1)N1CCOCC1` was -50.8%; that for `Cc1noc(C)c1C(=O)c1c(C)[nH]n(-c2ccccc2)c1=O` was 3.5%.

Turning to `Cc1ccc(-c2nnc(SCc3c(C)cc(C)cc3C)o2)cc1`, the inhibition was -3.75%. The same measure for `Cc1nc(SCC(=O)c2ccc(NS(C)(=O)=O)cc2)n(C2CCCCC2)c1C`: -5.8%; for `O=C1C=CC(=O)N1c1ccc(N2CCCCC2)cc1`: 99.7% (active). Consider `Nc1nnc(SCc2ccccc2)s1`, for which the inhibition was 38.8%. For `C=C(C)CNC(=S)NN`, the inhibition is 98.5% (active).

Regarding `CCCc1cc(=O)[nH]c(SCc2ccc(C#N)cc2)n1`, the inhibition is -3.9%.

With `CCCCN=Cc1c(O)n(-c2ccc(Cl)cc2)c(=O)[nH]c1=O`, the inhibition was 21.5%. The value for `COc1ccc(Cc2nnc(SC)[nH]c2=O)cc1` was 10.6%; that for `COC(=O)c1ccc(N)cc1` was 16.6%. The same measure for `CCCCSC1=NC(C)(C)Nc2ccccc21`: -13.3%; for `CNC(=O)c1cc2c(n(-c3ccccc3)c1=O)CC(C)(C)CC2=O`: 72.9%; for `Nn1c(SCC(=O)Nc2ccc(S(=O)(=O)N3CCCC3)cc2)nnc1-c1ccccc1`: 87.7% (active). In the case of `COc1cccc(C(=O)Nc2ccccc2C#N)c1OC`, the inhibition is -17.5%. As to `O=C(CSc1ccc(Br)cc1)c1ccco1`, the inhibition is 55.8% (active).

As for `NC(=S)CC(=O)NCc1ccccc1`, the inhibition was 65.2%. The same measure for `CCc1nc(NCCO)c(C#N)c2c1CCCC2`: -125%. `Cc1ccc(NC(=O)CN2C(=O)OC(C)(C)C2(C)O)cc1` (stereo not given): the inhibition was -10%. `CC(C)NC(=O)CSc1nc(-c2ccccc2)cn1N`: the inhibition is 11.2%. The value for `COc1cc(OC)cc(C(=O)NC(C(=O)N2CCC2)C(C)C)c1` (stereo not given) was -3.25%; that for `Oc1c(C(c2cccnc2)N2CCOCC2)ccc2cccnc12` (stereo not given) was 91.7% (active). The same measure for `CC1=C(C(=O)Nc2cccc(C(F)(F)F)c2)C(c2ccc3c(c2)OCO3)NC(=O)N1` (stereo not given): 5.1%; for `Cc1csc(/C(C#N)=N/OC(=O)c2ccco2)n1`: 6.4%. With `CCc1ccccc1NC(=O)CSc1nc2c(c(=O)[nH]1)CCC2`, the inhibition was 9.6%. As for `O=C(CSc1nnc2n1CCCCC2)N(Cc1cccs1)c1ccc2c(c1)OCCO2`, the inhibition was -10.9%. As for `COc1ccc(Cc2n[nH]c(=S)n2NC(=O)Nc2ccc(C)cc2)cc1`, the inhibition was 92.9% (active). As for `COC(=O)c1cccc(OCC(O)CNC2CCN(Cc3ccccc3)CC2)c1` (stereo not given), the inhibition is 12.9%. Take `CCCc1cc2c(cc1N)OCO2`: the inhibition is 13.3%.

Turning to `CCn1c(C(C)C)n[nH]c1=S`, the inhibition was 2.75%. As to `FC(F)(F)c1cccc(-n2c(-c3ccncc3)n[nH]c2=S)c1`, the inhibition is 6%. The value for `CC(NC(=O)c1ccccc1NC(=O)c1ccco1)C(=O)NN(c1ccccc1)c1ccccc1` (stereo not given) was 31.5%; that for `CCOc1ccc(OCCBr)cc1` was -5.55%; that for `S=c1[nH]nc(Nc2ccccc2)s1` was 99.7% (active). As to `COc1cc(C#N)ccc1Oc1nc(CN2CCOCC2)nc2scc(-c3cccs3)c12`, the inhibition is 18.1%. The value for `O=C(O)C1=Cc2sc3c(c2CS1)CCCC3` was 95.4%; that for `O=C(c1ccco1)N1CCN(C(=O)c2cnn(-c3ccccc3)c2-n2cccc2)CC1` was -6.6%; that for `O=C1NC(=S)N(c2ccc(Br)cc2)C(=O)/C1=C/c1ccsc1` was 55.9% (active). The same measure for `Cn1cccc1/C=C1\C(=O)NC(=S)N(c2ccccc2)C1=O`: 18.1%. The value for `O=C(OCCCn1c(=O)[nH]c2ccccc21)c1ccc(S(=O)(=O)N2CCOCC2)cc1` was -5%. `O=C(CSc1ccc2ccccc2c1)N1CCN(C(=O)c2ccco2)CC1`: the inhibition is -5.25%. The same measure for `CC(C)(C)c1nc(=S)[nH][nH]1`: 59.2% (active); for `NS(=O)(=O)c1ccc(CCNC(=O)CN2CC(=O)Nc3ccccc32)cc1`: 14.2%.

For `Cc1ccccc1NC(=O)CSC(=O)c1ccccc1`, the inhibition was 75% (active). The same measure for `CCc1ccc(N(C(C)=O)c2nc(CSc3nnc4n3CCCCC4)cs2)cc1`: -11.7%; for `O=c1ccc(-c2ccc(S(=O)(=O)Nc3ccccc3)o2)n[nH]1`: 1.95%; for `CCOc1ccc2c(c1)sc1nc(=O)n(-c3ccccc3)c(=O)n12`: 3.85%.

For `COc1ccc(CC(=O)Nc2ccccc2)cc1`, the inhibition was -14.4%.

`CCOc1ccc2[nH]c(=S)sc2c1`: the inhibition was 81.3% (active). The value for `Cc1[nH]c(=O)[nH]c(=O)c1NC(=O)CSc1nc2c(C)cccc2cc1C#N` was -1.15%; that for `COC(=O)c1ccc(C(=O)Nc2cc(Cl)ccc2Cl)cc1N` was -179%. Consider `CCSc1nnc(SCC(=O)N2CC(=O)Nc3ccccc32)s1`, for which the inhibition is 12.2%.

Turning to `Cc1ccc(NC(=O)COC(=O)C2CCC2)cc1Cl`, the inhibition is -5.6%.

Regarding `O=C(CCC(=O)N1CCCCc2ccccc21)NC1CCCC1`, the inhibition is -4.6%. The value for `CC(C)n1nc(C(N)=O)c2ccccc2c1=O` was 14.1%.
